The supplement of paper PMC11732987, “Enantioselective OTUD7B fragment discovery through chemoproteomics screening and high-throughput optimisation” (Communications Chemistry, 2025)

What was measured:
Assay in all cases: log2 ratio of Biotin-Ahx-Ub-VS probe labelling (fragment/DMSO); higher = less target engagement (more negative = stronger competition), active = hit call of the paper (q ≤ 0.05, log2 ratio ≤ -1)
Conditions in all cases: compound concentration: 200 uM; treatment time: 3 h
[1] = molecular target: USP9X (UniProt Q93008)
Chain of USP9X (Q93008 whole entry, the tested form may be a part): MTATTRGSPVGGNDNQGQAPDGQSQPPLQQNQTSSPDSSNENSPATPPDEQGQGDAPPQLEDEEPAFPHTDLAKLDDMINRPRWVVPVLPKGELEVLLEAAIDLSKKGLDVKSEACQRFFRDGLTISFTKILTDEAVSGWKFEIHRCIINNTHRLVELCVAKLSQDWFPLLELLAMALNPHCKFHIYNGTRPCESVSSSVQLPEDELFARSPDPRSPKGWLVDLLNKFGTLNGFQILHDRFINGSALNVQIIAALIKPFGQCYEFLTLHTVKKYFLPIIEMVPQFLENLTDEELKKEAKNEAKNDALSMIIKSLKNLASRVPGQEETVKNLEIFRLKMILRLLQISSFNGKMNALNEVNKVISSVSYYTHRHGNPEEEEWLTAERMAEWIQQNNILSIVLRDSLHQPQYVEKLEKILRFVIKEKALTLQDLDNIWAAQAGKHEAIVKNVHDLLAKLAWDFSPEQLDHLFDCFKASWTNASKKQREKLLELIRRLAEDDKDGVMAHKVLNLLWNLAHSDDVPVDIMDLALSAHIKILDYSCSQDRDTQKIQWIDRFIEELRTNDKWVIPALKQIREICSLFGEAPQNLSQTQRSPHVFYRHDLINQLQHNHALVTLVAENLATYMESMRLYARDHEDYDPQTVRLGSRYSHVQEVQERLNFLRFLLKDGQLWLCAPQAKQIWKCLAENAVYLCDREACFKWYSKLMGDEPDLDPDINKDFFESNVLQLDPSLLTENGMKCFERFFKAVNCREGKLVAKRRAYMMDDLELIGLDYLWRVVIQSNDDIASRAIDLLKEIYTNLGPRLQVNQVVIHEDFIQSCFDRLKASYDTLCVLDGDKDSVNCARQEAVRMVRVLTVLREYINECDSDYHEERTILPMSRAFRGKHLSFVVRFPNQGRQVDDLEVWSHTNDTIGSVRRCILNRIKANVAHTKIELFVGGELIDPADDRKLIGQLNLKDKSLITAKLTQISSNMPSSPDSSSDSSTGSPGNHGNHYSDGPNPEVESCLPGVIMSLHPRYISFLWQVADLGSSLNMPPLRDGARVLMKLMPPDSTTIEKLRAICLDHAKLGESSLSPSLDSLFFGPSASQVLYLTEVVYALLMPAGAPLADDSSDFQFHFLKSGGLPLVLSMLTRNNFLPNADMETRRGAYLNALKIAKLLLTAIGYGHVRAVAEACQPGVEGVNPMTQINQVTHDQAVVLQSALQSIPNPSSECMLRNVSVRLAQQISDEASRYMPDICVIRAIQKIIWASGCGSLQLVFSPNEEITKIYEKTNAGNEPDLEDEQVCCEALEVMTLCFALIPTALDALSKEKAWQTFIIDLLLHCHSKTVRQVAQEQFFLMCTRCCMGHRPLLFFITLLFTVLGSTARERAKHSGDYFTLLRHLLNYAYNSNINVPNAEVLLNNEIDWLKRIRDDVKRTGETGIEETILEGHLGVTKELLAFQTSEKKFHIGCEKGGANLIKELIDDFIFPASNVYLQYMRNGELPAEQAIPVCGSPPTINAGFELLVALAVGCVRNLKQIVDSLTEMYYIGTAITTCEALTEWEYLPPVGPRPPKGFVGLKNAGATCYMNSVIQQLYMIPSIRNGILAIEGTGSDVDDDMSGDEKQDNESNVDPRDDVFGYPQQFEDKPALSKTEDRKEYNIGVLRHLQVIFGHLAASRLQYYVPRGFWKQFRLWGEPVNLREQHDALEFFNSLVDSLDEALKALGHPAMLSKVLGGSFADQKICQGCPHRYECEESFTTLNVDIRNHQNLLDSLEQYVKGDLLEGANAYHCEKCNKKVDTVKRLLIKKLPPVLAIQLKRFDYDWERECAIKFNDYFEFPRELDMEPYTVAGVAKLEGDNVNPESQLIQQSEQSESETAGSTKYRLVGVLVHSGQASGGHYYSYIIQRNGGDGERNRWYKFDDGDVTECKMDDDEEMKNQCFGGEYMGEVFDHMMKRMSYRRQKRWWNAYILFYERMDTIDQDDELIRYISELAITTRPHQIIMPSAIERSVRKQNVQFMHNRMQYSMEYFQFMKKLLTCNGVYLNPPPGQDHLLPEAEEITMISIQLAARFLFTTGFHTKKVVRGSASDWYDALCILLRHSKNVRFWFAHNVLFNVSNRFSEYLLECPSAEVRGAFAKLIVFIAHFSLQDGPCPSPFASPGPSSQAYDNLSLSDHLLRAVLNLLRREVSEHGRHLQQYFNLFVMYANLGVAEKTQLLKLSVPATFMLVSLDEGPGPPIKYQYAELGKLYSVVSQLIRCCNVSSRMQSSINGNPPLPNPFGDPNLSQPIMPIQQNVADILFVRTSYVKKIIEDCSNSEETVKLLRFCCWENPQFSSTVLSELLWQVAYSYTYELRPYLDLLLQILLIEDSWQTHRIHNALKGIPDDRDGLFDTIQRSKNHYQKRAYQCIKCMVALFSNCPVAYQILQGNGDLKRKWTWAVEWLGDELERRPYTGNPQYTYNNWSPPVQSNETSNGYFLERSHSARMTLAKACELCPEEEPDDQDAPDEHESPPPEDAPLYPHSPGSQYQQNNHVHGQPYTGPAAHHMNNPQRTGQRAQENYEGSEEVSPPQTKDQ
How it was run: (§1)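 HEK293T lysate (495 µg per sample, in Tris/CHAPS/IGEPAL buffer with protease inhibitors) was exposed in triplicate for 3 h to fragment at 200 µM or to vehicle, then to Biotin-Ahx-Ub-VS at 0.5 µM final for 1 h. Labelled DUBs were enriched on NeutrAvidin, digested with LysC and trypsin, and analysed by diaPASEF LC-MS/MS. Spectronaut label-free quantities were normalised to the global median, and values are average log2 ratios of fragment over vehicle from an unpaired t-test. Only proteins with ≥2 unique peptides were used.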

[2] = molecular target: UniProt O00487
Chain of UniProt O00487 (O00487 whole entry): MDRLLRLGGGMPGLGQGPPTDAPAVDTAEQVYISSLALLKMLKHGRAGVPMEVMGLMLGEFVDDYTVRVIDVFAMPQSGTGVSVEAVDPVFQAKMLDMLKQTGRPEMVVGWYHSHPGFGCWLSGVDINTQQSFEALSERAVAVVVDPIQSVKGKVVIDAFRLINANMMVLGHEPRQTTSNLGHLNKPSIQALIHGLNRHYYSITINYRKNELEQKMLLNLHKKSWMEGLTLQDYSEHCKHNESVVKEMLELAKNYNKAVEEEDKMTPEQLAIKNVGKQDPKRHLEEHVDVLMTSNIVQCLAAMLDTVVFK
How it was run: as §1

[3] = molecular target: UniProt O00507
How it was run: as §1

[4] = molecular target: UniProt P51784
Chain of UniProt P51784 (P51784 whole entry): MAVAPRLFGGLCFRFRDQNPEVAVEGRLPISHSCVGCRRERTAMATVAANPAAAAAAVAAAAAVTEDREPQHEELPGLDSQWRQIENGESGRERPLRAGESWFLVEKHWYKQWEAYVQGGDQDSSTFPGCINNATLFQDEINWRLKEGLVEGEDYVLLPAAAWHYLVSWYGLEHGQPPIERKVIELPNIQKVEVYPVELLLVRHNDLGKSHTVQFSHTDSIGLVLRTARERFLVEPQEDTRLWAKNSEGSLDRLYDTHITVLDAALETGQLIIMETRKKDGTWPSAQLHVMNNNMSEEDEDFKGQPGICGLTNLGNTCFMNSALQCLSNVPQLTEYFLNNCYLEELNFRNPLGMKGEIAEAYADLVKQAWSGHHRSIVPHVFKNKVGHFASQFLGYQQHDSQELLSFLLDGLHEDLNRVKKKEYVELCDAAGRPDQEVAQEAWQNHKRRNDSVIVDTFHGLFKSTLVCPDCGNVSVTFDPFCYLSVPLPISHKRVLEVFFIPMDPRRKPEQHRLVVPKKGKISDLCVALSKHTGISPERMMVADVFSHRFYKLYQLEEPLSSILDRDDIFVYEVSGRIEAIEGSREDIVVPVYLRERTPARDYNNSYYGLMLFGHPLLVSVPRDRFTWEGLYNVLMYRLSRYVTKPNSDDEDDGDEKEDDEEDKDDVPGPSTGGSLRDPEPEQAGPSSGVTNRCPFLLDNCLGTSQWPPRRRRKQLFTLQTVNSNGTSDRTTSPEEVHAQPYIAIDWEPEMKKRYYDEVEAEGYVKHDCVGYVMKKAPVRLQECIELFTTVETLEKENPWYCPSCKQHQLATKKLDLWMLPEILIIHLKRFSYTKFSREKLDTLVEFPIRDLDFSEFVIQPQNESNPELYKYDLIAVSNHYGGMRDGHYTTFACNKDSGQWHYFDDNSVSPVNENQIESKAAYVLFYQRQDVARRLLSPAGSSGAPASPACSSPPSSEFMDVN
How it was run: as §1

[5] = molecular target: T1, UniProt Q5T2D3
T1 sequence (whole entry): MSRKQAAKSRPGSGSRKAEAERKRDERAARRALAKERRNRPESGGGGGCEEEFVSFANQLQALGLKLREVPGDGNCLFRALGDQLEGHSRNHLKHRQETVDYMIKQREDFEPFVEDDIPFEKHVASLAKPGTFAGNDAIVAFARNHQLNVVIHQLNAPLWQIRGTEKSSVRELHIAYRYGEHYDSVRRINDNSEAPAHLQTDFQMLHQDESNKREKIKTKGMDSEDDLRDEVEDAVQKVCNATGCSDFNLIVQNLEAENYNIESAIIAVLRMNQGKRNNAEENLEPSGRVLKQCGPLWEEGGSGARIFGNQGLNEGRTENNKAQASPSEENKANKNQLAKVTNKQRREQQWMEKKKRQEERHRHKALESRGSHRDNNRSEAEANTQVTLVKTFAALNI
How it was run: as §1

[6] = molecular target: T2, UniProt Q8TE49
T2 sequence (whole entry): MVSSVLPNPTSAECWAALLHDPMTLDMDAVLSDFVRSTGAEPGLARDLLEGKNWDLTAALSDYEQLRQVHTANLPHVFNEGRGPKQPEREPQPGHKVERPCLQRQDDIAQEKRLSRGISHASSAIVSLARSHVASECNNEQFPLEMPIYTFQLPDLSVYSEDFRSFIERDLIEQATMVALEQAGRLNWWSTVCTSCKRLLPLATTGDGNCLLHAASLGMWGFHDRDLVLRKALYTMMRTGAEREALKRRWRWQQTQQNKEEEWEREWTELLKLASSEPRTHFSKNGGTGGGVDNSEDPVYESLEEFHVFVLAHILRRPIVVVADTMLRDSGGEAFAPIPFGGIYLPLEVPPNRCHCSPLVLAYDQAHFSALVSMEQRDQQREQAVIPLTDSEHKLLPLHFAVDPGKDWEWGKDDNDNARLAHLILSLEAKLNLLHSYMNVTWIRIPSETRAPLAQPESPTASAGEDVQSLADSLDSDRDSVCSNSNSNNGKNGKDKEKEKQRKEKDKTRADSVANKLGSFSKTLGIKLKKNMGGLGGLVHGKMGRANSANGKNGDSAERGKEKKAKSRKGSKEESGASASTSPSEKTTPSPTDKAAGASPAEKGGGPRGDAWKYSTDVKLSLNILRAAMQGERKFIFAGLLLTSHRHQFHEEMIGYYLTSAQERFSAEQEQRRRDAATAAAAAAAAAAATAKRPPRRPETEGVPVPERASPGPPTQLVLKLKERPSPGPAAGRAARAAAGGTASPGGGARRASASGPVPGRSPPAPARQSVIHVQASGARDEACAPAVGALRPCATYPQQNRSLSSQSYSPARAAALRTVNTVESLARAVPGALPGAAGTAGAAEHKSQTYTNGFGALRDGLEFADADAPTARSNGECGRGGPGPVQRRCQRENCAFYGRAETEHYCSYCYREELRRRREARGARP
How it was run: as §1

[7] = molecular target: T3, UniProt Q9P2H5
T3 sequence (whole entry): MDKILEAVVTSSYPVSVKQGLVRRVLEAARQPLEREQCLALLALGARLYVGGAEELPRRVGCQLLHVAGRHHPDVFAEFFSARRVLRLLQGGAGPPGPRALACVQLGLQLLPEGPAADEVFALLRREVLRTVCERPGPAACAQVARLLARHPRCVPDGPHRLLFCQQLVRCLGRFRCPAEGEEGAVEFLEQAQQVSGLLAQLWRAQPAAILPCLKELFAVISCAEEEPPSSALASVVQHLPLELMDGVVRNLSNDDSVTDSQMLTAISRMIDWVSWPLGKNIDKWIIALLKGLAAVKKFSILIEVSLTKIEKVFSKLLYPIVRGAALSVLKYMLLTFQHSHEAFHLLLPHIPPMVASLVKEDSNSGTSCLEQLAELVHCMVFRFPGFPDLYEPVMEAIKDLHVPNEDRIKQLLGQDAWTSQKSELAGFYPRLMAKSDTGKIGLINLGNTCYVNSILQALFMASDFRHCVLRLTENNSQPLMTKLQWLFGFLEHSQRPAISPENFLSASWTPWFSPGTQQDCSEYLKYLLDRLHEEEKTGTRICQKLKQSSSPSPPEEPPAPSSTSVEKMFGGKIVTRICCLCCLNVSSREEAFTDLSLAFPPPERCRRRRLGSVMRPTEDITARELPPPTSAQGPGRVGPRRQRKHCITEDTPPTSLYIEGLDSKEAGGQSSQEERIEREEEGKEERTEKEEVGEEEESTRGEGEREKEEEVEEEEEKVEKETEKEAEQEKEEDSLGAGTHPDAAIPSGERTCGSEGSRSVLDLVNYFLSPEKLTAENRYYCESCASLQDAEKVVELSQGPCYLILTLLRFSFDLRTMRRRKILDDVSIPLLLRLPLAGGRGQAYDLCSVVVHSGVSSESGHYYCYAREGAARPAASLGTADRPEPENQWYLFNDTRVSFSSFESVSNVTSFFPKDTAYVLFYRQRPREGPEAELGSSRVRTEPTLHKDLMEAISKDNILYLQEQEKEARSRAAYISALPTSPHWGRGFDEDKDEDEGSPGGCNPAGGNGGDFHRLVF
How it was run: as §1

[8] = molecular target: T4, UniProt Q9UGI0
T4 sequence (whole entry): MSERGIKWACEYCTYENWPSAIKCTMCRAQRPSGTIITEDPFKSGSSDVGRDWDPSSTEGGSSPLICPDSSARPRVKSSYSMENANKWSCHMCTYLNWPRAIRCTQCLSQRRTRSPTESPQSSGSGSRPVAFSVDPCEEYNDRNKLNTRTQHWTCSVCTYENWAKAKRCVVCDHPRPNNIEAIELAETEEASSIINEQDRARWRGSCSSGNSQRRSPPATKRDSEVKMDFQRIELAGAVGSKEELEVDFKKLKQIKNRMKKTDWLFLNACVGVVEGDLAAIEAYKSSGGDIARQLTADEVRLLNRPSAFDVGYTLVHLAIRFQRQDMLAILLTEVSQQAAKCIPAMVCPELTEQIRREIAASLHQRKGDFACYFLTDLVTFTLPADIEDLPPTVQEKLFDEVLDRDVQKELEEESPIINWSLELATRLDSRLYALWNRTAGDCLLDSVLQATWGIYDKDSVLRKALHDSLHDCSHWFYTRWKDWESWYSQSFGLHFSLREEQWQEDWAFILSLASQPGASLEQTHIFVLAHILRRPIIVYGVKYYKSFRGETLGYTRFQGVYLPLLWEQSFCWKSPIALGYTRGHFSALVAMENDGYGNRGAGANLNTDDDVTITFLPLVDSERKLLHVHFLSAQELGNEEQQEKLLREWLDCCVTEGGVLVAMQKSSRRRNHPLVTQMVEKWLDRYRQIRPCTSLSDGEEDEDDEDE
How it was run: as §1

[9] = molecular target: T5, YOD1 (UniProt Q5VVQ6)
T5 sequence (whole entry): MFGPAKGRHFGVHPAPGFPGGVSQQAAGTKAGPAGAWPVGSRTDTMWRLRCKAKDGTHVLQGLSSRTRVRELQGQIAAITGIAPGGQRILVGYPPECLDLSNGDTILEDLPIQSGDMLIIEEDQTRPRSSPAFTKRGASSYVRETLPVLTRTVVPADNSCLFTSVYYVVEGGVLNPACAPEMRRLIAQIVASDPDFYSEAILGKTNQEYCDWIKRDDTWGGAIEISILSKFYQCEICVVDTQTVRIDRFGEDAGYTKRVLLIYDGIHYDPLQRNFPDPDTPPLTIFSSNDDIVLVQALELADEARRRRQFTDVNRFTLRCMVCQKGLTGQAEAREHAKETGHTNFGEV
How it was run: as §1

Measured: log2 ratio of Biotin-Ahx-Ub-VS probe labelling

CCC(NC(=O)CCl)c1ccc(Cl)cc1 (centres undefined)
inactive: [1] -0.112 | [2] 0.0429 | [3] 0.32 | [4] 0.0791 | [5] -0.182 | [6] -0.735 | [7] -0.319 | [8] -0.279 | [9] 0.188
